# Measurements published in PubChem BioAssay (NCATS).
# Records with an inconclusive call do not appear. Entries that show only a call come without a potency. Calls of active or inactive are those of the source. Calls come from the whole dose curve; as a rule, active = well fitted curve in the direction sought with a large enough effect; inconclusive = small, poorly fitted or top-dose-only effect, or another doubt; inactive = no such curve, though single readings can be large; an effect the other way counts as inactive or inconclusive.
# Experiments:
# [1] = target: Glutathione peroxidase 1 (Homo sapiens) (UniProt P07203); assay: Primary qHTS Assay for Inhibitors of Recombinant Selenoprotein Glutathione Peroxidase 1 (GPX1) (AID 1845191); note: nearly all actives have a fitted effect of over 65% in size
# Outline: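 Recombinant GPX1 (10 nM final) was preincubated with compound for 30 min at room temperature, then reacted with 1 mM GSH, 0.5 mM CHP, 0.5 mM NADPH and 100 nM glutathione reductase; NADPH fluorescence (340/450 nm) was read at 0 and 15 min.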
# [2] = target: Phospholipid hydroperoxide glutathione peroxidase GPX4 (Homo sapiens) (UniProt P36969); assay: Primary qHTS Assay for Inhibitors of Recombinant Selenoprotein Glutathione Peroxidase 4 (GPX4) (AID 1845192); note: nearly all actives have a fitted effect of over 65% in size
# Outline: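 GR-coupled readout: 100 nM GR, 1 mM GSH, 0.5 mM NADPH; NADPH fluorescence (ex 340/em 450 nm) read at t=0 and after 15 min RT. GPX4 200 nM, preincubated 30 min with compound; substrate 0.5 mM CHP.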
# [3] = target: Metallo-beta-lactamase type 2 (Klebsiella pneumoniae) (UniProt C7C422); assay: qHTS to identify inhibitors of the New Delhi Metallo-beta-lactamase (NDM): assay validation screen against the NCATS LOPAC Collection (AID 1794843);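 note: nitrocefin turnover by NDM-1 measured as 485 nm absorbance at plateau; series mostly up to about 38 µM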
# Outline: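 NDM-1 at 2 nM final in 50 mM HEPES pH 7.0 with 1 uM ZnSO4 and 0.01% Tween20 was preincubated with library compounds in DMSO. Nitrocefin (50 uM stock) was then added, and absorbance at 485 nm was read at the kinetic plateau.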
# [4] = Quantitative High-Throughput drug screen in 47 multiple myeloma cell lines against the NCATS MIPE library collection: Delta47_JCRB cell viability assay (AID 1918925; note: nearly all actives have a fitted effect of over 45% in size; note: potency is the fitted concentration of half-maximal effect)
# Outline: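 Approved and investigational drugs from MIPE 4.0 were added by pin tool to 500 cells per well. After 48 hours at 37C, ATP-based CellTiter-Glo luminescence indicated remaining viability.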
# [5] = Quantitative High-Throughput drug screen in 47 multiple myeloma cell lines against the NCATS MIPE library collection: FR4_PLB cell viability assay (AID 1918924; note: nearly all actives have a fitted effect of over 35% in size; note: potency is the fitted concentration of half-maximal effect)
# Outline: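 Viability readout: CellTiter-Glo luminescence following 5 min room-temperature incubation with reagent. Prior exposure: 48 h, 37C, humidified 5% CO2, 500 cells per well.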
# Sequence of Metallo-beta-lactamase type 2 (Klebsiella pneumoniae) (C7C422 whole entry, looked up): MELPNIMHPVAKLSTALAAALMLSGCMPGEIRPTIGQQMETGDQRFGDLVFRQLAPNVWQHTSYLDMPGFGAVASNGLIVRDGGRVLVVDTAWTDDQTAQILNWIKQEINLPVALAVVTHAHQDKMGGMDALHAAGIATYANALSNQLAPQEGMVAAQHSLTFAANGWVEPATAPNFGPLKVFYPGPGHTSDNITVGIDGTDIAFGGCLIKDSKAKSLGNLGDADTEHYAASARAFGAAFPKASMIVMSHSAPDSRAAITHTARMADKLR
# Sequence of Phospholipid hydroperoxide glutathione peroxidase GPX4 (Homo sapiens) (P36969 whole entry, looked up): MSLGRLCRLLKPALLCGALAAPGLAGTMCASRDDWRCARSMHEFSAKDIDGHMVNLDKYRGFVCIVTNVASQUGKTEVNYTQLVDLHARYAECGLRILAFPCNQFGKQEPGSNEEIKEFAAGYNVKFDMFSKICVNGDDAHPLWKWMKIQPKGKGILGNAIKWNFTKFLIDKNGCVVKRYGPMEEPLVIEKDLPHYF
# Sequence of Glutathione peroxidase 1 (Homo sapiens) (P07203 whole entry, looked up): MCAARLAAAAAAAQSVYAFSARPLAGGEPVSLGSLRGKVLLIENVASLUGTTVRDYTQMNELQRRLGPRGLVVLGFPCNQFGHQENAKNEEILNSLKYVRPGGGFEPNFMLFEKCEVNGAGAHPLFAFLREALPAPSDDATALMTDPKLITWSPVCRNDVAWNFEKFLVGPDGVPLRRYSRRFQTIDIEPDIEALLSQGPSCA
structure (smiles),measurement,setting,value
CCC(COC(=O)c1cc(OC)c(OC)c(OC)c1)(c1ccccc1)N(C)C (configuration not stated),Potency,[1],inactive
same,Potency,[2],inactive
CCCC1CCCCN1 (configuration not stated),Potency,[1],inactive
same,Potency,[2],inactive
COc1ccc2c(c1OC)CN1CCc3cc4c(cc3C1C2)OCO4 (configuration not stated),Potency,[1],inactive
C=C1C[C@@H]2[C@H](CC[C@]3(C)C(=O)CC[C@@H]23)[C@@]2(C)C=CC(=O)C=C12,Potency,[1],inactive
same,Potency,[2],inactive
OCCOc1ccccc1,Potency,[1],inactive
same,Potency,[2],inactive
CC(C)NCC(O)c1ccccc1Cl (configuration not stated),Potency,[1],inactive
same,Potency,[2],inactive
C[C@]12CC[C@H]3[C@@H](CCC4=CC(=O)CC[C@@H]43)[C@@H]1CC[C@@H]2OC(=O)CCc1ccccc1,Potency,[1],inactive
same,Potency,[2],inactive
Clc1ccc(COC(Cn2ccnc2)c2ccc(Cl)cc2Cl)cc1 (configuration not stated),Potency,[1],inactive
same,Potency,[2],inactive
N#CC(C#N)=Cc1ccc(O)c(O)c1,Potency,[1],inactive
same,Potency,[2],inactive
Cc1cccc(C)c1NC(=O)CN1CCCC1=O,outcome,[3],inactive
same,Potency,[1],inactive
same,Potency,[2],inactive
same,Potency,[4],inactive
Fc1ccc(C(OCCN2CCN(CCCc3ccccc3)CC2)c2ccc(F)cc2)cc1,outcome,[3],inactive
same,Potency,[1],inactive
same,Potency,[2],inactive
same,Potency,[5],20.9 µM (active)
same,Potency,[4],8.33 µM (active)
O=[N+]([O-])c1cc([As](=O)(O)O)ccc1O,Potency,[1],inactive
same,Potency,[2],inactive
CC(C)(C)NCC(O)c1cc(Cl)c(N)c(Cl)c1 (configuration not stated),Potency,[1],inactive
same,Potency,[2],inactive
CC(C)=CC1C(C(=O)OCc2cccc(Oc3ccccc3)c2)C1(C)C (configuration not stated),Potency,[1],inactive
same,Potency,[2],inactive
C=C1CC[C@@]2(O)[C@H]3Cc4ccc(O)c5c4[C@@]2(CCN3CC2CC2)[C@H]1O5,Potency,[1],inactive
same,Potency,[2],inactive
Clc1ccc(CCC(Cn2ccnc2)Sc2c(Cl)cccc2Cl)cc1 (configuration not stated),Potency,[1],inactive
same,Potency,[2],inactive
Oc1cc(Cl)ccc1Oc1ccc(Cl)cc1Cl,Potency,[1],inactive
same,Potency,[2],inactive
Oc1ccc(Cl)cc1Cc1ccccc1,Potency,[1],inactive
same,Potency,[2],inactive
CCC(C(N)=O)N1CCCC1=O (configuration not stated),Potency,[1],inactive
same,Potency,[2],inactive
Cn1c(CCCC(=O)O)nc2cc(N(CCCl)CCCl)ccc21,outcome,[3],inactive
same,Potency,[1],inactive
same,Potency,[2],inactive
same,Potency,[5],16.6 µM (active)
same,Potency,[4],1.18 µM (active)
C=CCN1CC[C@]23c4c5ccc(O)c4O[C@H]2C(=O)CC[C@@]3(O)[C@H]1C5,Potency,[1],inactive
same,Potency,[2],inactive
C[C@]12CCC(=O)C(O)=C1CC[C@@H]1[C@@H]2CC[C@]2(C)C(=O)CC[C@@H]12,Potency,[1],inactive
same,Potency,[2],inactive
CC(C)(C)CC(C)(C)c1ccc(O)cc1,Potency,[1],inactive
same,Potency,[2],inactive
COC1(CS(=O)c2ccccc2)CCN(CCc2c[nH]c3ccc(F)cc23)CC1 (configuration not stated),Potency,[1],inactive
same,Potency,[2],inactive
same,Potency,[5],inactive
CC1=C2C[C@@H]3[C@@H](CC=C4C[C@@H](O)CC[C@@]43C)[C@@H]2CC[C@]12O[C@H]1C[C@H](C)CN[C@H]1[C@H]2C,Potency,[5],10.5 µM (active)
